Results reported in PubChem BioAssay (NCATS).
Some of the results follow. Records with an inconclusive call do not appear. Active and inactive are the calls of the source. Calls come from the whole dose curve; as a rule, active = well fitted curve in the direction sought with a large enough effect; inconclusive = small, poorly fitted or top-dose-only effect, or another doubt; inactive = no such curve, though single readings can be large; an effect the other way counts as inactive or inconclusive.

These molecules were tested against DNA polymerase iota (Homo sapiens) (UniProt Q9UNA4) (assay: qHTS for Inhibitors of Polymerase Iota: Confirmatory Assay for Cherry-picked Compounds (AID 720496)). Settings: Pol iota primer extension, TAMRA/BHQ fluorescence.
Chain of DNA polymerase iota (Homo sapiens) (Q9UNA4 whole entry, looked up): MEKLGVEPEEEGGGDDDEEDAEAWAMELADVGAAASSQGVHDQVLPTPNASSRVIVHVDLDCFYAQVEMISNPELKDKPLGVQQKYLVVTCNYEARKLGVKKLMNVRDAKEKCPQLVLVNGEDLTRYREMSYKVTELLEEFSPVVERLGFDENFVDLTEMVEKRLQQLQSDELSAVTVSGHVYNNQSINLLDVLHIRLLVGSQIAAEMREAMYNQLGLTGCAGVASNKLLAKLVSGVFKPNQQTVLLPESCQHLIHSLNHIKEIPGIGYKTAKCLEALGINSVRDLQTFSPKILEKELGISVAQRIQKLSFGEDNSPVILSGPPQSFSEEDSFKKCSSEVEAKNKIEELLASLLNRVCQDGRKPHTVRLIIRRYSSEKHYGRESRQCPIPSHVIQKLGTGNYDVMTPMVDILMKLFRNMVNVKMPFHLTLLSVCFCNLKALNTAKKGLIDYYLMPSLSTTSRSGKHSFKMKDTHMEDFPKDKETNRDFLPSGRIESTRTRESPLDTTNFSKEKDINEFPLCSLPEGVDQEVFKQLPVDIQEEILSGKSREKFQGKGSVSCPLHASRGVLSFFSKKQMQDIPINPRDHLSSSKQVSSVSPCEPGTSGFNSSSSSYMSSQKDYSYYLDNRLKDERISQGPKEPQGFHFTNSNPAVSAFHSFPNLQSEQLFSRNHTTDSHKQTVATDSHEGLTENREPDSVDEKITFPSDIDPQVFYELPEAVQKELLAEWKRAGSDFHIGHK
How it was run: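 Using TAMRA dequenching as read-out, activity of 10 nM human Pol iota on 50 nM (final) primer/reporter/template substrate was tracked from 0 to 10 min, following a 15 min room-temperature compound preincubation.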
Potency is the fitted concentration of half-maximal effect.

Potency, active:
CCOC(=O)C1=C(c2ccc(OC)cc2)C(=O)c2ccccc2C1=O 75.2 µM
CCN(c1ccc(Cl)cc1)S(=O)(=O)c1nnc(NC(=O)c2ccco2)s1 75.2 µM
CN(C)CCNC(=O)c1ccc(Cl)c2cc3ccccc3nc12 67 µM
COc1ccc(Cl)cc1NC(=O)CCS(=O)(=O)c1ccc(Br)cc1 18.9 µM
CC(/C=N/NC(=O)c1cc(-c2ccc3ccccc3c2)n[nH]1)=C\c1ccco1 75.2 µM
CCc1ccc2nc3sc(C(=O)Nc4nnc(CC)s4)c(N)c3cc2c1 47.4 µM
Cc1c(CC(=O)N2CCN(C(=O)C3COc4ccccc4O3)CC2)c(=O)oc2c(O)c(O)ccc12 (stereo not given) 15 µM

The molecules below were run against Bifunctional 3'-5' exonuclease/ATP-dependent helicase WRN (Homo sapiens) (UniProt Q14191) (assay: qHTS for Inhibitors of WRN Helicase: Confirmatory Assay for Cherry-picked Compounds. (AID 720497; note: nearly all actives have a fitted effect of over 65% in size)). Settings: WRN helicase DNA unwinding, fluorescence kinetic; series mostly up to 57.1 µM.
Chain of Bifunctional 3'-5' exonuclease/ATP-dependent helicase WRN (Homo sapiens) (Q14191 whole entry, looked up): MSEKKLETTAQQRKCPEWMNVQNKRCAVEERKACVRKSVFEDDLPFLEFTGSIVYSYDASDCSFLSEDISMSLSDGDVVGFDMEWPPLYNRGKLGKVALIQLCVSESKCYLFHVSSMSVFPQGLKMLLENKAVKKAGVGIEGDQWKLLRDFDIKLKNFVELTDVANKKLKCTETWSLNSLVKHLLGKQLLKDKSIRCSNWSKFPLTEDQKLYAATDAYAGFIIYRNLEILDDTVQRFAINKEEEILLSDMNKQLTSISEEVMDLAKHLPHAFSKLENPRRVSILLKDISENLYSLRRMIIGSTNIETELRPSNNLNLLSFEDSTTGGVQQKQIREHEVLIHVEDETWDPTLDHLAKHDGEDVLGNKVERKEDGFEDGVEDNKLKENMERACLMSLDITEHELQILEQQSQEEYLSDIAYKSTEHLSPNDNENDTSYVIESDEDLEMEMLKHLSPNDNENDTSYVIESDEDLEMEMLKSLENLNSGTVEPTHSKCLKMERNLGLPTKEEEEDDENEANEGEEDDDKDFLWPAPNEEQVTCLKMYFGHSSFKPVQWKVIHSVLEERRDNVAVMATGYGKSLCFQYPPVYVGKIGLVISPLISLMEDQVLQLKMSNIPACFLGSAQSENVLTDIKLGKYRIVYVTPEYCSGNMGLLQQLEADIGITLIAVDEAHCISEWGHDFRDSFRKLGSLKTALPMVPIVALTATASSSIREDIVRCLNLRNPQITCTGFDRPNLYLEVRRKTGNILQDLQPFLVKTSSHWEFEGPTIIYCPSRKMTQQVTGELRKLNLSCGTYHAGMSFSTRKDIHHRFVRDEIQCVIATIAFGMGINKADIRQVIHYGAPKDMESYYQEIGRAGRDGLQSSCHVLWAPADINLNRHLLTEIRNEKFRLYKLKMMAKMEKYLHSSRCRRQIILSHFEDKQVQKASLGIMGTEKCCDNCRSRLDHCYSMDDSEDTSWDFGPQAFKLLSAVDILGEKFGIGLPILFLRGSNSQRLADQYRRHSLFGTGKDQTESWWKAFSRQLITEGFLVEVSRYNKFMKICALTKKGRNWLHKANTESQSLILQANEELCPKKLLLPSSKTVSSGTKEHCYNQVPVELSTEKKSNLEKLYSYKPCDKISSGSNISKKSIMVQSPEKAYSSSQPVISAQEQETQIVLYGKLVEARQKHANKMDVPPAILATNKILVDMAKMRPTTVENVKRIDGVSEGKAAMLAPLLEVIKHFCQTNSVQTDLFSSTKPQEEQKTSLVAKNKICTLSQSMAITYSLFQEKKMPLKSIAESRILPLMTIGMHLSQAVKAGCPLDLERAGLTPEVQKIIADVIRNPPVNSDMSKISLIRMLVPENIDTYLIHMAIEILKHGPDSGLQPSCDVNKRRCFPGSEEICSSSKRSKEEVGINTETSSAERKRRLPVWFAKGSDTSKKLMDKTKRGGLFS
How it was run: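 Kinetic fluorescence helicase read-out (525 nm excitation, 598 nm emission) on a forked duplex substrate at 100 nM with 2 mM ATP. Enzyme: 20 nM WRN, exposed to compound for 15 min at room temperature. Responses normalized to buffer-only and positive-control wells.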

Potency, active:
COc1ccc(Cl)cc1NC(=O)CCS(=O)(=O)c1ccc(Br)cc1 21.5 µM
CCc1ccc2nc3sc(C(=O)Nc4nnc(CC)s4)c(N)c3cc2c1 13.6 µM
Cc1c(CC(=O)N2CCN(C(=O)C3COc4ccccc4O3)CC2)c(=O)oc2c(O)c(O)ccc12 (stereo not given) 2.41 µM
